# In PubChem BioAssay:
# Records with an inconclusive call do not appear. Activity calls are given as the source filed them.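 How the source made its calls, unless noted: active means growth inhibition above 25% in both replicates, a cutoff set 3 SD above the mean; inconclusive means above 25% in only one replicate; inactive means the rest.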
# Assays:
# [1] = reducers of endogenous Her2 protein level, primary screen, SKBR3 breast tumor cells, AlphaScreen, ATP viability (AID 461;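 active means Her2 level under about 52% in both replicate screens, with viability over 70% of control, limit read from the data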;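 on Her2 level: lower value means less Her2 protein in the cells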;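 on viability: percent of carrier control wells set as 100% viability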); details: 18-24 h, measured here: SKBR3 viability, ATP luminescence, at 10 µM
# [2] = target: Receptor tyrosine-protein kinase erbB-2 (Homo sapiens) (UniProt P04626); test: as above; details: 18-24 h, at 10 µM, stronger effect = lower value
# [3] = SK-BR-3 cell growth inhibitors, pilot screen, 24 h, human (AID 572;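 active means viability at or below 10% of carrier control in both of two separate runs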;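 further: compound exposure lasted between 18 and 24 h rather than exactly 24 h; 100% = carrier-treated control wells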); details: SK-BR-3 viability, CellTiter-Glo luminescence, at 10 µM, stronger effect = lower value
# [4] = HUVEC growth inhibition – cell-based, human, primary screen (AID 575;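 active means viability at or below 30% in both replicate assays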;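 further: 100% = median of untreated cell wells with 0.1% DMSO on each plate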); details: HUVEC proliferation, CellTiter-Glo luminescence, 72 h; at 10 µM; stronger effect = lower value
# [5] = growth inhibitors of H69AR lung tumor, primary screen, human, duplicate replicates (AID 580;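 active means viability at or under a set limit in both replicates, limit being median viability minus 3 SD, cut at about 48% in these data, passing the limit was not always enough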;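 further: 100% = mean luminescence of untreated wells and 0% = no signal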); details: H69AR lung tumor cells viability, ATP luminescence, 72 h; at 10 µM; stronger effect = lower value
# [6] = reversal of MRP1-mediated doxorubicin resistance, pilot screen, H69AR cells, doxorubicin co-treatment (AID 601;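 active means viability loss from added drug above about 55%, and viability with drug at most 40%, in both replicates, limit read from the data, passing the limit was not always enough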); details: CellTiter-Glo, 72 h, at 10 µM; for differential viability (reversal): stronger effect = higher value
# [7] = 384-well plate pilot, post-Golgi transport modulator project, inhibition of yeast transport mutant growth (AID 636; in the data active means inhibition above about 31%); details: absorbance 615 nm, about 18 h, stronger effect = higher value
# [8] = growth suppression of yeast trafficking mutant, preliminary HTS, modulators of trafficking downstream of Golgi apparatus project, 1536-format plate, OD 615 nm (AID 637; in the data active means inhibition above about 30%); details: yeast transport mutant growth, absorbance 615 nm, 18 h; stronger effect = higher value
# [9] = OD615 S. cerevisiae growth inhibition, permissive medium, pilot counter-assay, permissive growth control for S. cerevisiae lifespan shortening project (AID 705); details: OD615, 24 h, at 10 µM, stronger effect = higher value
# [10] = Restrictive medium S. cerevisiae growth inhibition, OD615, pilot screen of yeast lifespan reduction project, restrictive growth control (AID 706;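 active means growth inhibition above a set limit, 3 SD over mean compound inhibition, in both replicates, cut at about 43% in these data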;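 further: modified DeaD lifespan yeast strain shifted to restrictive glucose medium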); details: OD615, 48 h, at 10 µM, stronger effect = higher value
# [11] = viability gain of MRP-1-high H69AR cells under doxorubicin, pilot screen, MRP-1 activator project, CellTiter-Glo, duplicate (AID 807;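 active means viability increase at or above a cutoff of the median across tested compounds plus 3 SD, cut at about 8.5% in these data, passing the limit was not always enough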;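 further: compound pretreatment 18-22 h then 72 h combined with doxorubicin; 0% = doxorubicin alone and 100% = vehicle without doxorubicin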); details: H69AR viability with doxorubicin, CellTiter-Glo luminescence; at 10 µM; stronger effect = higher value
# [12] = growth suppression of beta-catenin knockout HCT116, pilot screen, human colon tumor cells (AID 823;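 active means cell viability at or below a set limit in both duplicate runs, the limit being the all-compound median minus 4 SD, cut at about 23% in these data, passing the limit was not always enough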;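 further: 0% = wells killed by 20 µM Hyamine and 100% = untreated DMSO cell wells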); details: CellTiter-Glo, 60 h, at 10 µM, stronger effect = lower value
# [13] = growth suppression of PTEN-deleted HCT116, pilot screen, cell-based, HCT116 clonal line, CellTiter-Glo (AID 824;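 active means viability at or below 27.92% in each of two runs, the all-compound median minus 4 SD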;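 further: 0% = 20 µM Hyamine control and 100% = vehicle cell control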); details: 60 h, at 10 µM, stronger effect = lower value
# [14] = inhibitors of the yeast RAM network, pilot screen, dse1pr::URA3 reporter, 5-FOA selection (AID 869;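 active means inhibition over a set limit, the all-compound mean plus 3 SD, in both replicate runs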;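 further: 0% = DMSO wells with no growth and 100% = 10 µM 1-NA-PP1 with full growth; RAM network block rescues cells from 5-FOA so hits raise OD615 growth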); details: S. cerevisiae dse1pr::URA3 5-FOA growth, OD615, 2 d; at 10 µM; stronger effect = higher value; strain carries analog-sensitive mutant Cbk1 kinase
# [15] = RAM signaling pathway blockade in yeast – S. cerevisiae, Pdr1DBD-CYC8 efflux-inhibited sensitized strain, primary screen (AID 1298;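 active means RAM network inhibition above 8.4% in each of two replicates, 3 SD over the compound average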;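 further: 0% = DMSO untreated cells without growth and 100% = 10 µM 1-NA-PP1 full growth; higher means more yeast growth rescued from 5-FOA killing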); details: S. cerevisiae cbk1-as DSE1-URA3 strain, 5-FOA growth OD615, 2 d; at 50 µM; stronger effect = higher value
# [16] = H69AR cells + 2 uM doxorubicin, measured here: viability with 2 uM doxorubicin, stronger effect = lower value
# [17] = H69AR cells, compound alone cytotoxicity
# Receptor tyrosine-protein kinase erbB-2 (Homo sapiens), sequence (P04626 whole entry, looked up): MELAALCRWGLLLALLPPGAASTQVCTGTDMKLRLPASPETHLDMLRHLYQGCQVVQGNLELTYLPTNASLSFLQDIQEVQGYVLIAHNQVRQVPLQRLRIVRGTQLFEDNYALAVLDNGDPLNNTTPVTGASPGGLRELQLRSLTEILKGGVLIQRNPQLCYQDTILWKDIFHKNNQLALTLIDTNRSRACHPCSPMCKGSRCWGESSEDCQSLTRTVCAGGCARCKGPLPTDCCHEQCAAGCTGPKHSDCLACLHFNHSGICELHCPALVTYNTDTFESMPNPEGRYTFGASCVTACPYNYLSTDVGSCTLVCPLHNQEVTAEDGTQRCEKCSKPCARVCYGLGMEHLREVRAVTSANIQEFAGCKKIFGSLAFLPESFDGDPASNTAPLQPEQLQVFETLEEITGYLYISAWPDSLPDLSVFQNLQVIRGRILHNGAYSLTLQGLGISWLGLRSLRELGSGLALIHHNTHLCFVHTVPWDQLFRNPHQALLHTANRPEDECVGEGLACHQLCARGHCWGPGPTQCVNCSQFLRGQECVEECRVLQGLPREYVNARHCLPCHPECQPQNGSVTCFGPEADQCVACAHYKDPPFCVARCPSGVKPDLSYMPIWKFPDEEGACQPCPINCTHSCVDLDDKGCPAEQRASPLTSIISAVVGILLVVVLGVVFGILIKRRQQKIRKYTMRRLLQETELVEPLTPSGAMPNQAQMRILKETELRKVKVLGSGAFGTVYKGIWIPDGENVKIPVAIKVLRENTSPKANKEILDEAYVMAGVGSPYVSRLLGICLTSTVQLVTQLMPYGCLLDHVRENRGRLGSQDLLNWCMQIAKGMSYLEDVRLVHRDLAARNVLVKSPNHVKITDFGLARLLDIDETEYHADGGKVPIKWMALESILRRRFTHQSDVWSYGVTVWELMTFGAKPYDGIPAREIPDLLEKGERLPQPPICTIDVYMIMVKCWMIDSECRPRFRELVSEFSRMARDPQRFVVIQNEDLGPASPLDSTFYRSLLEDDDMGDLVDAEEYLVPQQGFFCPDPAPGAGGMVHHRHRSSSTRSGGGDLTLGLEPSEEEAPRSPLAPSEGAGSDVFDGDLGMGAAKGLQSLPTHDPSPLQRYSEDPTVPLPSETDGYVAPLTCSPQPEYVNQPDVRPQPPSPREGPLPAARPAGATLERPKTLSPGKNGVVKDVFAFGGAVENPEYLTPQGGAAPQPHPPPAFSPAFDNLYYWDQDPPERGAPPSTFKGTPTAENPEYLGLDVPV
SMILES,viability [1],Her2 level [2],viability [3],viability [4],viability [5],differential viability (reversal) ([6]; H69AR cells + 2 uM doxorubicin),"viability [6, 16]","viability [6, 17]",inhibition [7],inhibition [8],growth inhibition [9],growth inhibition [10],viability increase [11],viability [12],viability [13],inhibition [14],RAM network inhibition [15]
COC(=O)C(C#N)C(=C1C(=O)CC(C)(C)CC1=O)c1ccc(O)cc1 (stereo not drawn),90%,92.5% (inactive),90% (inactive),96.5% (inactive),92% (inactive),-3.63% (inactive),95.6%,92%,0.9% (inactive),-1.17% (inactive),-1.85% (inactive),0.91% (inactive),0.99% (inactive),97.5% (inactive),101% (inactive),1.16% (inactive),2.01% (inactive)
CCCCc1cc2c(c(NC(C)=O)n1)c(=O)oc1ccccc12,112%,99% (inactive),112% (inactive),80.6% (inactive),77.9% (inactive),-8.33% (inactive),86.2%,77.9%,-3.47% (inactive),-4% (inactive),-9.7% (inactive),-4.55% (inactive),-4.33% (inactive),94.8% (inactive),87.8% (inactive),1.68% (inactive),3.84% (inactive)
Cc1n[nH]c(C)c1N1C(=O)c2cccc3cc(Br)cc(c23)C1=O,74.5%,79% (inactive),74.5% (inactive),85.5% (inactive),81.1% (inactive),-1.29% (inactive),82.4%,81.1%,0.26% (inactive),-4% (inactive),-11.5% (inactive),-11.6% (inactive),-2.41% (inactive),107% (inactive),101% (inactive),3.01% (inactive),4.68% (inactive)
CCCNc1nc(N2CCOCC2)nc(N2CCOCC2)n1,97.5%,110% (inactive),97.5% (inactive),109% (inactive),90.5% (inactive),-3.39% (inactive),93.9%,90.5%,-0.52% (inactive),-7.38% (inactive),-4.61% (inactive),2.38% (inactive),-0.12% (inactive),92.8% (inactive),102% (inactive),1.26% (inactive),2.19% (inactive)
Cc1cc(C)c(C#N)c(SCC(=O)Nc2ccc(S(=O)(=O)Nc3onc(C)c3C)cc2)n1,90.5%,97% (inactive),90.5% (inactive),82.4% (inactive),87.4% (inactive),-9.41% (inactive),96.8%,87.4%,-3.73% (inactive),0.33% (inactive),-1.4% (inactive),7.54% (inactive),-0.72% (inactive),109% (inactive),100% (inactive),1.98% (inactive),2.19% (inactive)
COc1ccc(S(=O)(=O)Cc2ccc(C(=O)N3CCN(c4ccccc4)CC3)o2)cc1,72.5%,115% (inactive),72.5% (inactive),104% (inactive),84.4% (inactive),-1.7% (inactive),86.1%,84.4%,-2.8% (inactive),-7.5% (inactive),-11.7% (inactive),-18.9% (inactive),-2.99% (inactive),88.8% (inactive),89.3% (inactive),0.76% (inactive),8.54% (inactive)
CCOc1ccc(NC(=O)C(C)Sc2nnc(C)n2C)cc1 (stereo not drawn),92%,126% (inactive),92% (inactive),97.6% (inactive),98.8% (inactive),2.75% (inactive),96.1%,98.8%,-1.33% (inactive),-1.17% (inactive),-3.46% (inactive),3.31% (inactive),-0.82% (inactive),95.7% (inactive),93.9% (inactive),0.705% (inactive),-0.63% (inactive)
Cc1cc(C)nc(NC2=NCC(=O)N2c2ccccc2Br)n1,93%,93.5% (inactive),93% (inactive),101% (inactive),89.8% (inactive),-10.2% (inactive),100%,89.8%,-7.07% (inactive),-2.33% (inactive),-2.53% (inactive),4.3% (inactive),-0.37% (inactive),95.4% (inactive),100% (inactive),2.06% (inactive),8.53% (inactive)
O=C(Cn1nc(Cc2cccnc2)c2ccccc2c1=O)Nc1ccc2c(c1)OCO2,87%,96.5% (inactive),87% (inactive),84.5% (inactive),85.2% (inactive),9.09% (inactive),76.2%,85.2%,-4.8% (inactive),-0.67% (inactive),0.565% (inactive),7.93% (inactive),2.16% (inactive),99% (inactive),106% (inactive),0.975% (inactive),2.81% (inactive)
CC1=C(C(=O)OC(C)C)C(c2cccc(F)c2)n2ncnc2N1 (stereo not drawn),103%,112% (inactive),103% (inactive),101% (inactive),90.7% (inactive),-1.02% (inactive),91.7%,90.7%,0.27% (inactive),3.83% (inactive),-7.79% (inactive),-4.85% (inactive),0.62% (inactive),103% (inactive),100% (inactive),1.74% (inactive),5.32% (inactive)
CC1Cc2nc(SCC(=O)Nc3ccc4c(c3)OCO4)n(-c3ccc(F)cc3)c(=O)c2S1 (stereo not drawn),90.5%,98% (inactive),90.5% (inactive),79.2% (inactive),89.2% (inactive),2.12% (inactive),87.1%,89.2%,-5.87% (inactive),9.33% (inactive),-7.17% (inactive),5.03% (inactive),-2.53% (inactive),93.6% (inactive),86.7% (inactive),2% (inactive),6.73% (inactive)
COC(=O)CSc1nnc(-c2ccncc2)o1,116%,127% (inactive),116% (inactive),105% (inactive),95% (inactive),7.96% (inactive),87%,95%,-3.25% (inactive),-7.33% (inactive),-2.71% (inactive),-17.9% (inactive),-2.71% (inactive),93.2% (inactive),94.2% (inactive),0.9% (inactive),0.67% (inactive)
CCn1c(SCC(=O)Nc2ccc(Cl)cc2)nnc1C1CC1,92.5%,95.5% (inactive),92.5% (inactive),84.2% (inactive),74.7% (inactive),11.1% (inactive),63.7%,74.7%,-2.27% (inactive),1.67% (inactive),5.96% (inactive),1.14% (inactive),-4.1% (inactive),102% (inactive),97.8% (inactive),0.85% (inactive),3.74% (inactive)
Clc1ccc(SCCCCn2ccnc2)cc1,90.5%,113% (inactive),90.5% (inactive),102% (inactive),99.2% (inactive),10.9% (inactive),88.3%,99.2%,1.22% (inactive),-1% (inactive),1.02% (inactive),-14.2% (inactive),0.79% (inactive),64.8% (inactive),65.7% (inactive),0.96% (inactive),-0.38% (inactive)
CCn1cc(C(=O)N2CCOCC2)c(=O)c2cc(S(=O)(=O)N(C)C3CCCCC3)ccc21,84%,89% (inactive),84% (inactive),108% (inactive),106% (inactive),19.7% (inactive),86.7%,106%,0.26% (inactive),0.5% (inactive),-13.6% (inactive),-19.3% (inactive),-1.73% (inactive),100% (inactive),95.8% (inactive),0.85% (inactive),2.09% (inactive)
CCn1c(SCC(=O)Nc2cccc(C)c2)nc2c(c1=O)SC(C)C2 (stereo not drawn),90%,88% (inactive),90% (inactive),99% (inactive),76.7% (inactive),3.39% (inactive),73.3%,76.7%,-3.07% (inactive),-0.67% (inactive),-3.52% (inactive),-4.62% (inactive),-3.09% (inactive),95.1% (inactive),88.9% (inactive),2.52% (inactive),10.2% (inactive)
CC1CCCN(C(=O)C23CCC(C)(C(=O)C2)C3(C)C)C1 (stereo not drawn),99%,92% (inactive),99% (inactive),103% (inactive),108% (inactive),15.3% (inactive),92.6%,108%,-2.43% (inactive),-3.17% (inactive),-7.46% (inactive),-8.69% (inactive),-2.08% (inactive),97.7% (inactive),102% (inactive),-0.565% (inactive),4.55% (inactive)
O=C1c2ccccc2C(Nc2ccc(-c3nc4ccccc4[nH]3)cc2)N1Cc1ccco1 (stereo not drawn),90.5%,102% (inactive),90.5% (inactive),65.9% (inactive),83.1% (inactive),15% (inactive),68.1%,83.1%,0.4% (inactive),0.5% (inactive),-0.49% (inactive),4.04% (inactive),-5.99% (inactive),59.2% (inactive),62.1% (inactive),2.23% (inactive),2.26% (inactive)
CN(C)CCCN1C(=O)c2oc3ccc(Cl)cc3c(=O)c2C1c1cccnc1 (stereo not drawn),100%,90.5% (inactive),100% (inactive),96.7% (inactive),83% (inactive),3.07% (inactive),79.9%,83%,-2.93% (inactive),3.5% (inactive),-2.16% (inactive),4.2% (inactive),-1.8% (inactive),93.5% (inactive),92.7% (inactive),0.22% (inactive),-2.19% (inactive)
